{
  "source": "PubChem BioAssay (NCI)",
  "note": "Compounds without any hit were thinned out: in the full panel of roughly 79,000, 15% have a hit. The source made the active and inactive calls. Cut-off read from the data, not from the text of the source: active = growth inhibition above about 70%; inactive = the rest.",
  "data": [
    {"assay": "NCI Yeast Anticancer Drug Screen. Data for the mlh1 rad18 strain (AID 175)", "conditions": "S. cerevisiae mlh1 rad18 strain growth inhibition; at 50.0 µM; active compounds read high", "how_it_was_run": "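In this whole-cell yeast screen, a strain with altered DNA damage repair is challenged with compound, and its growth is measured against matched vehicle-treated controls.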", "values": [
      {"compound": "OC(CBr)c1c(Br)ccc2ccccc12", "note": "(stereo not drawn)", "growth inhibition": "74.7% (active)"},
      {"compound": "O=C1OC(c2cccc(Cl)c2)Sc2ccccc21", "note": "(stereo not drawn)", "growth inhibition": "37.6% (inactive)"},
      {"compound": "c1ccc(N2CCN(c3ccccc3)C2Cc2c[nH]c3ccccc23)cc1", "growth inhibition": "98.9% (active)"},
      {"compound": "CC(=O)c1sc(Nc2ccc(Cl)c(Cl)c2)nc1C", "growth inhibition": "93.2% (active)"},
      {"compound": "Cc1ncn(-c2ccccc2O)c1C", "growth inhibition": "-28.3% (inactive)"},
      {"compound": "C[n+]1c(/C=C/c2ccc(N3CCCC3)cc2)sc2ccccc21", "growth inhibition": "98.8% (active)"},
      {"compound": "COc1ccc(-c2c(C#N)c(S)n(NS(=O)(=O)c3ccc(C)cc3)c(=O)c2C#N)cc1", "growth inhibition": "71.5% (active)"},
      {"compound": "N#Cc1c(-c2ccc(Cl)c(Cl)c2)c(-c2ccc(Cl)c(Cl)c2)nn(CCO)c1=O", "growth inhibition": "97.5% (active)"},
      {"compound": "NCc1ccc(O)c(O)c1O", "growth inhibition": "16.3% (inactive)"},
      {"compound": "C[CH2][Sn]([CH2]C)([O]C(=O)c1cc(OC)c(OC)c(OC)c1)[O][Sn]([CH2]C)([CH2]C)[O]C(=O)c1cc(OC)c(OC)c(OC)c1", "growth inhibition": "61% (inactive)"},
      {"compound": "C=CCNCCC1CCCCCC1", "growth inhibition": "96.5% (active)"},
      {"compound": "Cc1ccc(/C=C/C(=O)/C=C/c2ccc(C)o2)o1", "growth inhibition": "92.4% (active)"},
      {"compound": "CCCC(=O)c1cc(O)c(O)c(CN(C)Cc2cc(Cl)cc(C)c2O)c1O", "growth inhibition": "54.5% (inactive)"},
      {"compound": "COC(=O)/C(C#N)=C/c1cc(OC)c(O)cc1Br", "growth inhibition": "31.1% (inactive)"},
      {"compound": "O=C(/C=C/c1ccccc1)CCN1CCOCC1", "growth inhibition": "84.7% (active)"},
      {"compound": "c1cc2c(c3c1CN(C1CCCCC1)CO3)OCN(C1CCCCC1)C2", "growth inhibition": "12.4% (inactive)"},
      {"compound": "CSc1nc2ccccc2s1", "growth inhibition": "4.2% (inactive)"},
      {"compound": "CC1(C)CC(=O)C(CSC(=O)c2ccccc2)=C(O)C1", "growth inhibition": "-6.2% (inactive)"}
    ]}
  ]
}
